Measurements reported in PubChem BioAssay.
Active and inactive are the calls of the source. The rule behind the calls is not given here.

experiment: hESC survival regulators, cell-based (AID 493140); conditions: human embryonic stem cell survival screen; stronger effect = higher value;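 note: cells exposed to compounds for four days before counting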

Row | Compound | survival
1 | CC(C)c1cc(/C=C(\C#N)C(=O)NCCCc2ccccc2)cc(C(C)C)c1O | 124 (inactive)
2 | NC(=O)c1ccc[n+]([C@H]2O[C@@H](COP(=O)([O-])OP(=O)(O)OC[C@H]3O[C@@H](n4cnc5c(N)ncnc54)C(O)[C@H]3O)C(O)[C@H]2O)c1 (some centres undefined) | 4.5 (inactive)
3 | CCCCC/C=C\C\C=C/C=C/C=C/[C@@H](SCC(N)C(=O)O)[C@@H](O)CCCC(=O)O (some centres undefined) | 107 (inactive)
4 | CN(C)CCCO[C@H]1[C@@H](C(O)CO)OC2OC(C)(C)O[C@H]21 (some centres undefined) | 7.5 (inactive)
5 | NC(=O)c1ncn([C@@H]2O[C@H](CO)[C@H](O)C2O)n1 (some centres undefined) | 1.33 (inactive)
6 | C[N+](C)(CCCOc1ccccc1)c1ccccc1 | 5.92 (inactive)
7 | CC(=O)CC(=O)[C@@]1(O)CC[C@H]2[C@@H]3C=C(C)C4=CC(=O)CC[C@@H]4[C@H]3CC[C@@]21C | 10.6 (inactive)
8 | Nc1ncn(C2O[C@H](CO)[C@H](O)[C@@H]2O)c(=O)n1 (some centres undefined) | 0.083 (inactive)
9 | CCCCC/C=C\C[C@H](O)/C=C/C=C/C=C/[C@@H](O)CCCC(=O)O | 96.2 (inactive)
10 | O=P(O)(O)C(O)c1ccc2ccccc2c1 (centres undefined) | 93.4 (inactive)
11 | CCCCC[C@H](O)/C=C/C=C\CCCCCCCCCC(=O)O | 73.3 (inactive)
12 | CCCCC/C=C\C\C=C/C=C/C=C/[C@@H](O)[C@@H](O)CCCC(=O)O | 116 (inactive)
13 | CCCCC/C=C\C[C@@H]1O[C@H]1C(O)/C=C\C/C=C\CCCC(=O)O (some centres undefined) | 86.8 (inactive)
14 | CCCCC[C@H](O)/C=C/C=C\C/C=C\CCCCCCC(=O)O | 102 (inactive)
